The experiment is described as follows: NCI Yeast Anticancer Drug Screen. Data for the rad50 strain (AID 155).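 Note: 0% = growth of vehicle-only cultures of the same strain.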 The note with it: S. cerevisiae rad50 strain growth inhibition, active compounds read high. On the procedure:
Growth inhibition of yeast strains with defined genetic alterations is measured as a screen for potential anti-cancer activity. Selected strains with alterations in DNA damage repair or cell cycle control were exposed to compounds and growth inhibition was measured relative to vehicle treated controls. The strain used in this assay is rad50

Setting [1] is: at 5.0 µM (retest, dose inferred, filed as 0.5).
The mark [2] stands for this setting: at 50.0 µM (retest, dose inferred, filed as 5.0).

Compounds without any hit were thinned out: in the full panel of roughly 79,000, 15% have a hit. Active and inactive are the calls of the source. Cut-off read from the data, not from the text of the source: active = growth inhibition above about 70%; inactive = the rest.

On to `CC(C)(C)c1ccc(O)c(C(c2ccc([N+](=O)[O-])cc2)c2cc(C(C)(C)C)ccc2O)c1`, for which the growth inhibition (at 1.2 µM) is 19% (inactive); the growth inhibition (at 3.7 µM) was 14% (inactive); the growth inhibition under setting [1] is 21% (inactive); the growth inhibition (at 11.0 µM) was 61% (inactive); the growth inhibition (at 33.0 µM) was 85% (active); the growth inhibition under setting [2] was 88% (active). In addition, the growth inhibition was 84.3% (active) (at 50.0 µM) and 92% (active) (at 100.0 µM).
`O=C1c2ccccc2C(=O)c2cc(S(=O)(=O)Nc3ccccc3)ccc21`: the growth inhibition (at 1.2 µM) was 1% (inactive); the growth inhibition (at 3.7 µM) was 7% (inactive); the growth inhibition under setting [1] is 60% (inactive); the growth inhibition (at 11.0 µM) is 11% (inactive); the growth inhibition (at 33.0 µM) was 23% (inactive); the growth inhibition under setting [2] is 49% (inactive). Also, the growth inhibition is, setting by setting: (at 50.0 µM) 96.2% (active); (at 100.0 µM) 22% (inactive).
In the case of `COC(=O)c1n[nH]c(C)c1N=NN(C)CCC#N`, the growth inhibition is, setting by setting: (at 1.2 µM) 18% (inactive); (at 3.7 µM) 81% (active); under setting [1], 69% (inactive); (at 11.0 µM) 96% (active); (at 33.0 µM) 98% (active); under setting [2], 96% (active). The growth inhibition runs as follows: (at 50.0 µM) 98.5% (active); (at 100.0 µM) 99% (active).
On to `O=C(CCc1ccccc1)ON1C(=S)C(c2ccccc2)(c2ccccc2)N=C1Sc1ccccc1`, for which the growth inhibition is 36% (inactive) (at 1.2 µM); 34% (inactive) (at 3.7 µM); 91% (active) under setting [1]; 31% (inactive) (at 11.0 µM); 29% (inactive) (at 33.0 µM); 96% (active) under setting [2]. Besides, the growth inhibition was 50% (inactive) (at 50.0 µM) and 28% (inactive) (at 100.0 µM).
In the case of `S=c1cn[nH]c2ccc(Br)cc12`, the growth inhibition (at 1.2 µM) was -3% (inactive); the growth inhibition (at 3.7 µM) was -9% (inactive); the growth inhibition under setting [1] was -152% (inactive); the growth inhibition (at 11.0 µM) was 13% (inactive); the growth inhibition (at 33.0 µM) was 78% (active); the growth inhibition under setting [2] was 66% (inactive). The growth inhibition was 69.5% (inactive) (at 50.0 µM) and 85% (active) (at 100.0 µM).

Source of the values: PubChem BioAssay (NCI).
